Test results reported in PubChem BioAssay AID372 (MTDP, 2006).
Hit rate of the full screen: of about 100,000 compounds, about 770 (0.77%) were called active. No stated cut-off is given here; in the data, active means inhibition above about 50%; inactive means the rest. The full list was thinned out, with actives kept by preference.

The molecules below were run against Gag-Pol polyprotein (Human immunodeficiency virus type 1 group M subtype B (isolate HXB2)) (UniProt P04585) (assay: RNase H inhibition, HIV 1 Gag Pol polyprotein, FRET biochemical assay, screening (AID 372)). Conditions: HIV-1 RT RNase H, FRET RNA/DNA substrate fluorescence; at 10 µM; hits give high values.

Question: For `CC(C)(C)c1ccc(S(=O)(=O)N=C2C=CC(=O)C=C2)cc1`, which inhibition is on record?
Answer: The inhibition was 20% (inactive).

Question: `NS(=O)(=O)c1ccc(CNC2CC(=O)N(CCc3ccccc3)C2=O)cc1` (centres undefined) was tested. Which inhibition did it give?
Answer: The inhibition was 9% (inactive).

Question: Which inhibition does the source give for `COc1cccc(OCCOc2ccccc2/C=C2/SC(=S)NC2=O)c1` here?
Answer: Its inhibition is 22% (inactive).

Question: How did the inhibition turn out when `COc1ccc(OCCOc2c(Cl)cc(/C=C3\SC(=S)NC3=O)cc2OC)cc1` was run?
Answer: Its inhibition is 47% (inactive).

Question: For `Clc1ccccc1-c1nc(-c2cccnc2)no1`, which inhibition is on record?
Answer: Its inhibition is 20% (inactive).

Question: `O=S(=O)(Nc1ccccc1C(F)(F)F)c1ccccc1` was tested. Which inhibition did it give?
Answer: The inhibition was 4% (inactive).

Question: With `COC(=O)c1ccc(/C=C2\SC(=NCc3ccccc3)N(Cc3ccccc3)C2=O)cc1` as the molecule, how does the inhibition read?
Answer: The inhibition was 59% (active).

Question: Which inhibition does the source give for `CCOc1ccccc1NC(=O)CSCc1ccccc1Cl` here?
Answer: The inhibition was 51% (active).

Question: Which inhibition does the source give for `O=S(=O)(NCCSCc1ccccc1)c1ccc(Cl)cc1` here?
Answer: Its inhibition is 15% (inactive).

Question: How did the inhibition turn out when `COc1cc(/C=C/C(=O)c2c(-c3ccccc3)c3cc(Cl)ccc3[nH]c2=O)cc(OC)c1OC` was run?
Answer: Its inhibition is 3% (inactive).

Question: How did the inhibition turn out when `O=C(Nc1nnc(-c2cccc([N+](=O)[O-])c2)s1)Nc1ccc(Cl)cc1Cl` was run?
Answer: Its inhibition is 43% (inactive).

Question: How did the inhibition turn out when `CCc1ccc(-c2nc(-c3ccccn3)no2)cc1` was run?
Answer: Its inhibition is 15% (inactive).

Question: How did the inhibition turn out when `N#C/C(=C\c1cc(Br)ccc1OCc1cccc2ccccc12)C(N)=O` was run?
Answer: The inhibition was 30% (inactive).

Question: With `CC1=C(C(=O)OC(C)C)C(c2cccc(F)c2)C2=C(CCCC2=O)N1` (centres undefined) as the molecule, how does the inhibition read?
Answer: Its inhibition is 4% (inactive).

Question: With `Cc1ccc(/C=C2\SC(=S)N(CCCC(=O)NCCc3ccccc3)C2=O)cc1` as the molecule, how does the inhibition read?
Answer: Its inhibition is 57% (active).

Question: Which inhibition does the source give for `CCOC(=O)C(N)CSC1CC(=O)N(c2ccc(Cl)c(Cl)c2)C1=O` (centres undefined) here?
Answer: Its inhibition is 7% (inactive).

Question: With `CN(CCO)c1nc(-c2ccccc2)c2cc(Cl)ccc2n1` as the molecule, how does the inhibition read?
Answer: The inhibition was 50% (active).

Question: For `O=C(CSc1ccccc1)N/N=C/c1ccccc1O`, which inhibition is on record?
Answer: The inhibition was 7% (inactive).

Question: For `CCOc1ccc(NC(=O)c2ccc(-c3ccc([N+](=O)[O-])cc3OC)o2)cc1`, which inhibition is on record?
Answer: Its inhibition is 36% (inactive).

Question: Which inhibition does the source give for `CCN(CC)CCOc1ccccc1C` here?
Answer: The inhibition was 3% (inactive).

Question: How did the inhibition turn out when `O=C(NC(=S)Nc1cccc(-c2nc3cc(Cl)cc(Cl)c3o2)c1)c1ccc(Cl)cc1` was run?
Answer: Its inhibition is 11% (inactive).

Question: For `COc1ccc(C(=O)NC(=S)Nc2cc(-c3nc4ccccc4[nH]3)ccc2C)cc1[N+](=O)[O-]`, which inhibition is on record?
Answer: The inhibition was 18% (inactive).

Question: For `CS(=O)(=O)N(CC(=O)N1CCCC1)c1cccc(Cl)c1`, which inhibition is on record?
Answer: The inhibition was 6% (inactive).

Question: How did the inhibition turn out when `Nc1ncc(Cc2ccc(F)cc2)s1` was run?
Answer: The inhibition was 6% (inactive).
